Laboratory results from PubChem BioAssay AID720518 (National Center for Advancing Translational Sciences (NCATS), 2013).
Records with an inconclusive call do not appear. Unmarked numbers belong to inactive results. Calls come from the whole dose curve.

experiment: qHTS for Inhibitors of Cell Surface uPA Generation: Wild-type Protective Antigen (WT-PrAg) Counterscreen for Cherry-picked Compounds; settings: cells, WT protective antigen toxicity counterscreen; series mostly up to 115 µM; activity (protection): at the top concentration; note: 0% is about no effect

SMILES	activity (protection) [%]
CCOC(=O)N1CCN(c2c(NCCCN3CCCCCC3)c(=O)c2=O)CC1	-1.61
O=C1NC(CCc2ccccc2)C(=O)N1Cc1ccccc1Cl (centres undefined)	4.02
COC(=O)c1ccc(N2CCN(c3ccccc3)CC2)c(NC(=O)C2CC2)c1	-0.466
Cc1cc(=O)[nH]c(=S)[nH]1	-1.26
COC(=O)COc1cc2ccccc2cc1C(=O)Nc1ccccc1	-0.212
COc1cccc(NC(=O)CN(C)C(=O)c2csc3c2CCCC3)c1	3.05
C[C@@H](C(=O)Nc1ccc2ccccc2c1)[C@@H]1C[C@@]1(C)[C@@H](NC(=O)c1cccnc1)c1ccccc1	-2.34
O=C(NCCOc1ccc(F)cc1)C1CCN(S(=O)(=O)c2ccccc2)CC1	-0.928
O=C(c1ccc(F)c([N+](=O)[O-])c1)N1CC2CC(C1)c1cccc(=O)n1C2 (centres undefined)	-1.24
CCOc1ccc(-c2n[nH]c(=S)n2Cc2ccccc2)cc1	-0.239
COc1cc2oc(=O)ccc2cc1[C@H](O)[C@@H](O)C(C)(C)O	-0.25
CC(C)(C)OC(=O)NCCCCCNC(=O)c1[nH]cnc1C(=O)Nc1ccc(Cl)cc1	-1.37
CN(CC(=O)NCCCn1ccnc1)S(=O)(=O)c1ccc(Cl)cc1	0.0947
O=C(Nc1ccnn1C1CCN(CCCC2CCCC2)CC1)c1ccccc1	-2.33
O=C(CNS(=O)(=O)c1ccc(F)cc1)Nc1ccccc1	-0.098
Cc1ccc(Nc2nc(Cl)c(C=O)s2)cc1	-2.07
O=C(CCCC(=O)N(c1cccc(F)c1)C(C(=O)NC1CCCC1)c1ccc(O)cc1)Nc1ccccn1 (centres undefined)	-1.3
COc1ccc(-c2csc(NC(C)c3nc4cc(C(=O)NCCCO)ccc4n3Cc3ccc(C)cc3)n2)cc1 (centres undefined)	0.17
Cc1ccc(-c2nc(CS(=O)(=O)CC(=O)NCc3cccc(F)c3)c(C)o2)cc1	0.115
O=C(NCCN1CCOCC1)c1ccccc1Cl	-1.14

SMILES	activity (protection) [%]
Cn1cc(SCC(=O)Nc2nccs2)c2ccccc21	-1.59
COc1cc(N/C(N)=N/c2nc(C)cc(C)n2)cc(OC)c1	-2.15
CCOC(=O)c1c(NC(=O)CC2SC(N)=NC2=O)sc2c1CCC(C)C2 (centres undefined)	-1.85
O=C(O)c1ccc(-n2nnnc2SCc2cccc(Br)c2)cc1	-1.44
O=C(NCCc1cn2ccsc2n1)c1cccs1	-0.486
O=C(Cc1ccc(Cl)cc1)NC(=S)Nc1ccccc1O	2.16
CC(=O)Nc1sc(C)c(C)c1C(=O)OCC(=O)NC(C)c1ccccc1 (centres undefined)	0.373
Cc1cc(C)nc(NC(=O)CSc2nccc(C)n2)n1	-1.49
CCOC(=O)C1CCN(C(=O)COC(=O)c2c(C)c(CC)nc3ccccc23)CC1	-1.84
COc1ccc(NC(=O)/C(N=Nc2cc(S(=O)(=O)Nc3ccc(OC)cc3)ccc2OC)=C(\C)O)cc1	-1.2
CC(=O)c1ccc2c(c1)c1ccccc1n2CC(C)C	0.604
O=C(O)CNC(=S)N(Cc1ccccc1)Cc1cccnc1	-0.77
COc1ccc(CCNC(=O)Cn2cccc2C(=O)c2ccccc2)c(OC)c1	-1.11
CC1(C)Oc2ccc3ccc(=O)oc3c2[C@@H](O)[C@H]1O	-0.534
NC(=O)c1cc2ccncc2c2ccccc12	-0.105
COC(=O)C1C(=O)c2c([nH]c(C(=O)OC3CCCCC3)c2C)CC1C (centres undefined)	0.16
COc1ccc2nc3c(cc2c1)c(NC(=O)C1CCCO1)nn3CC(C)C (centres undefined)	1.84
CCn1nc(C)c(CNC(=O)C2CCC(=O)N(CCc3ccc(OC)cc3)C2)c1C (centres undefined)	-0.215
CC(C)OC(=O)c1ccc(N2CCN(c3ccccc3F)CC2)nc1	-1.86
